Assay [1] in a line: antimalarial activity against Dd2 strain (AID 2302;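 active = growth inhibition above 50% at the single 2 µM test dose, taken to imply half-maximal potency below 2 µM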;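 also: 0% = DMSO untreated growth and 100% = chloroquine plus artemisinin killed control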). The settings on record: P. falciparum Dd2 in RBCs, LDH growth readout, 72 h; at 2 µM; hits give high values.
The nature of assay [2]: HepG2 cytotoxicity, primary screen, cytotoxicity control for P. falciparum antimalarial project, cell-based, ATP luminescence (AID 2303;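 active = inhibition above 50%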;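 also: 0% = DMSO wells and 100% = digitonin-killed cells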). The following applies: HepG2 viability, 24-48 h, at 10 µM, hits give high values.
Assay [3] addresses L-lactate dehydrogenase (Plasmodium falciparum (isolate CDC / Honduras)) (UniProt Q27743). Kind of assay: PfLDH activity inhibition – cell lysate, 3D7 strain, counter-screen for P. falciparum growth inhibition project (AID 2304).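 Also: 0% = vehicle and 100% = reference inhibitor.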 The following applies: P. falciparum 3D7 crude extract, LDH APAD/NBT absorbance; at 2 µM; hits give high values. In general terms: A counterscreen serves to expose hits that act by an unwanted route or on another target.

Assay [4] in a line: inhibition of 3D7 malaria parasite growth – strain 3D7 (AID 2306).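 Also: 0% = DMSO wells and 100% = chloroquine plus artemisinin control wells.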 The following applies: P. falciparum 3D7 erythrocytic growth, LDH absorbance, 72 h; at 2 µM; hits give high values.
Assay [5] concerns the target Calcium-dependent protein kinase 1 (Plasmodium falciparum (isolate 3D7)) (UniProt P62344). The assay is described as follows: PfCDPK1 kinase inhibitors, biochemical, TCAMS library (AID 1159585; cut-off not given, nearly all actives have IC50 up to about 0.98 µM;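 also: inhibitors leave more ATP so luminescence rises with inhibition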). The following applies: recombinant PfCDPK1, Kinase-Glo ATP depletion luminescence. (In general: Kinase-Glo measures the ATP left after a reaction by luminescence.)
Assay [6] has as its target Plasmodium falciparum protein kinase 6 (PK6, PF3D7_1337100) (UniProt Q8IDW1). The assay is described as follows: PfPK6 kinase inhibitors, biochemical, TCAMS library (AID 1159586). The settings on record: recombinant PfPK6, Kinase-Glo ATP depletion luminescence.
The target in assay [7] is Protein kinase 7 (PK7), Plasmodium falciparum 3D7 (PF3D7_0213400) (UniProt Q7YTF7). The assay is described as follows: inhibition of Plasmodium PK7 catalytic activity – biochemical, TCAMS antimalarial set, Kinase-Glo luminescence (AID 1159587). The following applies: recombinant PfPK7, Kinase-Glo ATP depletion luminescence.
The target of assay [8] is Calcium-dependent protein kinase 4 (Plasmodium falciparum (isolate 3D7)) (UniProt Q8IBS5). The assay is described as follows: PfCDPK4 kinase inhibitors, biochemical, TCAMS library (AID 1159588; cut-off not given, nearly all actives have IC50 up to about 0.91 µM). The settings on record: recombinant PfCDPK4, Kinase-Glo ATP depletion luminescence.

The values below come from PubChem BioAssay.

Unmarked numbers belong to inactive results. For part of these data: Potency and affinity values are given separately. Active and inactive are the calls of the source. Unless noted, no rule for the calls is given here.

Chain of Protein kinase 7 (PK7), Plasmodium falciparum 3D7 (PF3D7_0213400) (Q7YTF7 1-343): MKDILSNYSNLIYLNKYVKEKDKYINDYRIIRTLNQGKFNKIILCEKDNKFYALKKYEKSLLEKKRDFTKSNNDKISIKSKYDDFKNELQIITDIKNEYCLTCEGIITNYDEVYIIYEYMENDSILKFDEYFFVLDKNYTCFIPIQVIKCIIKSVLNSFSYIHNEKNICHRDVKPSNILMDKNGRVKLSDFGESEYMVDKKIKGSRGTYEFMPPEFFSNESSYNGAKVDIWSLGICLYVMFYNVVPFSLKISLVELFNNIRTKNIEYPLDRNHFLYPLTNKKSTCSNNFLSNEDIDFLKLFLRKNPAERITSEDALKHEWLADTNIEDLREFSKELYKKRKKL
Chain of Plasmodium falciparum protein kinase 6 (PK6, PF3D7_1337100) (Q8IDW1 1-305): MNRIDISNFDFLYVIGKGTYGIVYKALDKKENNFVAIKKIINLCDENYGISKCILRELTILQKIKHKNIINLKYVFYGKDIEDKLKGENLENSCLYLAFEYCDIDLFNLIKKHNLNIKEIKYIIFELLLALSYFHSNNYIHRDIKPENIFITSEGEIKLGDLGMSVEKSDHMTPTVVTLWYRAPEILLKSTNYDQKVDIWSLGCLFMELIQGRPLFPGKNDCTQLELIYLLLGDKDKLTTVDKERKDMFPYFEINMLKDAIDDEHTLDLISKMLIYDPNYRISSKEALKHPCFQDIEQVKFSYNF
Chain of Calcium-dependent protein kinase 4 (Plasmodium falciparum (isolate 3D7)) (Q8IBS5 whole entry, looked up): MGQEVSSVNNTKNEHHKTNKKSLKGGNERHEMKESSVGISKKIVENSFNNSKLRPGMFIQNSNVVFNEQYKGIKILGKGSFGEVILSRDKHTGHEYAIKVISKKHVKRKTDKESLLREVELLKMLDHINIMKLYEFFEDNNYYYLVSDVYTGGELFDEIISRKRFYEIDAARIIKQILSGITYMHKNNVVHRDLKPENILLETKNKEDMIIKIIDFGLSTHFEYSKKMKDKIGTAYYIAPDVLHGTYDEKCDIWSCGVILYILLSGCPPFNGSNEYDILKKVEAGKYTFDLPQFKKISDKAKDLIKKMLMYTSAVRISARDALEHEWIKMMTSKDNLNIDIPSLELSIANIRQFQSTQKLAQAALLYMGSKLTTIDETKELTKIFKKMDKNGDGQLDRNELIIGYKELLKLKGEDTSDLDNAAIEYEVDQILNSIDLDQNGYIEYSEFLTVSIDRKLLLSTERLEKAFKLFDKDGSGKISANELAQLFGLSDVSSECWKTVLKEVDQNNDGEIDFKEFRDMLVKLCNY
Chain of L-lactate dehydrogenase (Plasmodium falciparum (isolate CDC / Honduras)) (Q27743 whole entry, looked up): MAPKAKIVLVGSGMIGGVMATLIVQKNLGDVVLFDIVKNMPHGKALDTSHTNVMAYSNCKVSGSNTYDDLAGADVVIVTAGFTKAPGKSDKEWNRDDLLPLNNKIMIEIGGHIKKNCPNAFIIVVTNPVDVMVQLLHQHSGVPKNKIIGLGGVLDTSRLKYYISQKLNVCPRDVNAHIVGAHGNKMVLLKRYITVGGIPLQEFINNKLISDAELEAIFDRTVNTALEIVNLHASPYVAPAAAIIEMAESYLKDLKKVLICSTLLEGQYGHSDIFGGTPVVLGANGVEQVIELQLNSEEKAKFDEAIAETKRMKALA
Chain of Calcium-dependent protein kinase 1 (Plasmodium falciparum (isolate 3D7)) (P62344 whole entry, looked up): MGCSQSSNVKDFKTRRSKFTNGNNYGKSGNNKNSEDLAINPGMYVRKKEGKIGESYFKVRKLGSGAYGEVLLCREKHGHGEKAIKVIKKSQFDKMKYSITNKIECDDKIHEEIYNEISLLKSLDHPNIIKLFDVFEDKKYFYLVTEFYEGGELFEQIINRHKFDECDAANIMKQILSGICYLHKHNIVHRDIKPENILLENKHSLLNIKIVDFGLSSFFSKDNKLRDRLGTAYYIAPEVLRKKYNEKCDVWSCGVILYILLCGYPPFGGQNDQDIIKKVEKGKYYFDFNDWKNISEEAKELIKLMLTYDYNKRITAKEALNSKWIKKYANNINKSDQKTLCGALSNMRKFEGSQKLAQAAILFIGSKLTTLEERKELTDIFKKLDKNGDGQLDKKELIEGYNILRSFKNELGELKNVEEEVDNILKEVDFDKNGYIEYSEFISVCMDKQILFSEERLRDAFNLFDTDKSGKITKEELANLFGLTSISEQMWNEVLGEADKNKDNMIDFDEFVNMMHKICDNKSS

One may read the inhibition as the change of the read-out against control, counted positive when it falls. `O=c1cc(NCCCNC2CCOc3c(Cl)cc(Cl)cc32)[nH]c2ccccc12` (stereo not drawn): the growth inhibition in assay [1] was 88% (active); in assay [4] it was 100% (active). For the same compound, the inhibition is -7% in assay [2] and -3% in assay [3]. Besides, the outcome in assay [5], in assay [6], in assay [7] and in assay [8] was inactive.
Consider `COc1cc2nc(N3CCC(CNC(=O)c4ccc(C(C)=O)cc4)CC3)nc(N)c2cc1OC`, for which the growth inhibition is 15% in assay [1] and 96% (active) in assay [4]. For the same compound, the inhibition in assay [2] is 10%; in assay [3], 1%. Further, the outcome in assay [5], in assay [6], in assay [7] and in assay [8] was inactive.
Turning to `Cc1[nH]c2ccc(C#N)cc2c(=O)c1Br`, the growth inhibition is 61% (active) in assay [1] and 91% (active) in assay [4]. Further, the inhibition in assay [2] is 2%; in assay [3], -1%. The outcome in assay [5], in assay [6], in assay [7] and in assay [8] was inactive.
For `O=C(O)c1ccc(NC(=O)C2CC(=O)N(Cc3ccc(Cl)cc3)C(=Nc3ccc(Cl)cc3)S2)cc1` (stereo not drawn), the growth inhibition in assay [1] was 95% (active); in assay [4], 99% (active). Besides, the inhibition was -1% in assay [2] and -6% in assay [3]. Further, the result in assay [5], in assay [6], in assay [7] and in assay [8] was inactive.
As for `N#Cc1ccc(/C=C/C(=O)NCCCCCN2CCN(C(=O)Nc3ccc(Cl)c(C(F)(F)F)c3)CC2)cc1`, the growth inhibition was -7% in assay [1] and 94% (active) in assay [4]. Also, the inhibition in assay [2] is 42%; in assay [3], -1%. Further, the result in assay [5], in assay [6], in assay [7] and in assay [8] was inactive.
In the case of `CCCCc1cc(NC2CCN(C)CC2)nc(Nc2ccccc2)n1`, the growth inhibition in assay [1] was 29%; in assay [4], 103% (active). The inhibition in assay [2] was 7%; in assay [3], -2%. Besides, the result in assay [5], in assay [6], in assay [7] and in assay [8] was inactive.
Consider `O=C(Nc1ccc2c(c1)CCN(C1CCC1)CC2)c1ccc(-n2ccnc2)cn1`, for which the growth inhibition in assay [1] is -1%; in assay [4], 92% (active). The inhibition in assay [2] was 8%; in assay [3], 0%. Further, the result in assay [5], in assay [6], in assay [7] and in assay [8] was inactive.
For `CN(C)CCn1cc(C(=O)c2cc(Cl)ccc2O)cc1-c1nc2ccccc2c(=O)[nH]1`, the figures for the growth inhibition in assay [1] and in assay [4] were 87% (active) and 99% (active), respectively. Also, the values for the inhibition in assay [2] and in assay [3] were 16% and -3%, respectively. Moreover, the outcome in assay [5], in assay [6], in assay [7] and in assay [8] was inactive.
On to `COc1cc(CNC(=S)NN=C(C)c2ccccn2)cc(OC)c1OC`, for which the growth inhibition in assay [1] is 92% (active); in assay [4], 99% (active). The inhibition in assay [2] was 45%; in assay [3] it was -4%. Besides, the result in assay [5], in assay [6], in assay [7] and in assay [8] was inactive.
As for `CCc1cn2c3c(cc(C(=O)N[C@@H](Cc4ccccc4)[C@H](O)CNCc4cccc(C)c4)cc13)N(C)S(=O)(=O)CC2`, the growth inhibition in assay [1] is 98% (active); in assay [4] it was 96% (active). The inhibition in assay [2] and in assay [3] was 5% each time. Also, the result in assay [5], in assay [6], in assay [7] and in assay [8] was inactive.
Take `Oc1ccc2ncnc(Nc3ccc(OCc4cccc(F)c4)c(Cl)c3)c2c1`: the growth inhibition is 30% in assay [1] and 100% (active) in assay [4]. In addition, the inhibition is 24% in assay [2] and 2% in assay [3]. Further, the result in assay [5], in assay [6], in assay [7] and in assay [8] was inactive.
As for `COc1cccc(Cc2c(C)nc3nc(N)nc(N)c3c2C)c1`, the growth inhibition in assay [1] was 1%; in assay [4], 95% (active). Besides, the values for the inhibition in assay [2] and in assay [3] were 65% (active) and -2%, respectively. In addition, the outcome in assay [5], in assay [6], in assay [7] and in assay [8] was inactive.
Take `CCOc1ccccc1CON1C(N)=NC(N)=NC1(C)C`: the growth inhibition is 1% in assay [1] and 90% (active) in assay [4]. Moreover, the inhibition is 66% (active) in assay [2] and -2% in assay [3]. In addition, the result in assay [5], in assay [6], in assay [7] and in assay [8] was inactive.
Turning to `CCC(C)(C)c1ccc(S(=O)(=O)Nc2ccc(Cl)c(OCCN3CCCCC3)c2)cc1`, the growth inhibition was 93% (active) in assay [1] and 88% (active) in assay [4]. Besides, the results for the inhibition in assay [2] and in assay [3] were 100% (active) and 0%, respectively. The result in assay [5], in assay [6], in assay [7] and in assay [8] was inactive.
For `CC(=O)Nc1ccc(CN(C)C2CCN(c3cc(NC(=O)c4cccc(C)c4)ccn3)CC2)cc1`, the growth inhibition was 13% in assay [1] and 94% (active) in assay [4]. The inhibition in assay [2] is -2%; in assay [3], -1%. Also, the outcome in assay [5], in assay [6], in assay [7] and in assay [8] was inactive.
Regarding `CC(C)NCc1ccc(-c2ccc(CN3CCCC(c4ccccc4)C3)cc2)c(C(=O)NC2Cc3ccccc3C2)c1` (stereo not drawn), the growth inhibition in assay [1] is 64% (active); in assay [4], 96% (active). The inhibition in assay [2] was 41%; in assay [3] it was 3%. Also, the result in assay [5], in assay [6], in assay [7] and in assay [8] was inactive.
For `COc1ccc2ncc(F)c([C@H](O)CN3CCC(NCc4ccc5c(c4)NC(=O)CS5)CC3)c2c1`, the results for the growth inhibition in assay [1] and in assay [4] were 98% (active) and 102% (active), respectively. In addition, the inhibition in assay [2] is 7%; in assay [3] it was -13%. The result in assay [5], in assay [6], in assay [7] and in assay [8] was inactive.
As for `Cc1ccc(-c2cc(C(=O)Nc3ccc(S(=O)(=O)N(C)Cc4ccccc4)cc3)[nH]n2)c(O)c1`, the growth inhibition was 67% (active) in assay [1] and 99% (active) in assay [4]. The inhibition was 34% in assay [2] and -1% in assay [3]. In addition, the result in assay [5], in assay [6], in assay [7] and in assay [8] was inactive.
For the compound `CCOc1cccc(C(=O)Nc2ccc(-c3nc4ccccc4[nH]3)cc2)c1`, the growth inhibition in assay [1] was 30%; in assay [4], 96% (active). Besides, the inhibition was 40% in assay [2] and -1% in assay [3]. For the same compound, the outcome in assay [5], in assay [6], in assay [7] and in assay [8] was inactive.
Consider `Fc1ccc2nc(-c3ccc(-c4ccc(CN5CCN(CCN6CCOCC6)CC5)cc4)cc3)[nH]c2c1`, for which the growth inhibition is 100% (active) in assay [1] and 101% (active) in assay [4]. Also, the inhibition is 38% in assay [2] and -5% in assay [3]. In addition, the outcome in assay [5], in assay [6], in assay [7] and in assay [8] was inactive.
`COc1ccc(Cc2nc3c(n2C(C)=O)SC(c2ccc(Cl)c(Cl)c2)=NN3C(C)=O)cc1`: the growth inhibition in assay [1] was 22%; in assay [4], 94% (active). Besides, the results for the inhibition in assay [2] and in assay [3] were -2% and -6%, respectively. For the same compound, the outcome in assay [5], in assay [6], in assay [7] and in assay [8] was inactive.
